Measured values reported in PubChem BioAssay (Tox21).
Records with an inconclusive call do not appear. Activity calls are given as the source filed them. Unless noted, the call rests on the fitted dose curve.

What was measured:
[1] = Nuclear factor erythroid 2-related factor 2/antioxidant responsive element (Nrf2/ARE) small molecule agonists: qHTS cell viability counter screen in human keratinocytes (AID 1919968; active means well fitted curve in the direction sought with a large enough effect in the repeat runs; an effect the other way counts as inactive or inconclusive; further: nearly all actives have a fitted effect of over 55% in size)
How it was run: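 Measured as CellTiter-Fluor fluorescence, this readout tracks cytotoxicity in the same wells as the ARE-luciferase screen. HaCaT reporter cells (1,500/well) received compounds after a 5 h pre-incubation and were exposed for 23 h.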

[2] = Nuclear factor erythroid 2-related factor 2/antioxidant responsive element (Nrf2/ARE) small molecule agonists: luciferase reporter gene qHTS assay in human keratinocytes (AID 1919969); further: nearly all actives have a fitted effect of over 35% in size
[3] = target: Gonadotropin-releasing hormone receptor (Homo sapiens) (UniProt P30968); test: Human gonadotropin-releasing hormone receptor (GnRHR) small molecule agonists, calcium flux assay in GnRHR-HEK293 cells (AID 1920063); further: nearly all actives have a fitted effect of over 35% in size
Gonadotropin-releasing hormone receptor (Homo sapiens), sequence (P30968 whole entry, looked up): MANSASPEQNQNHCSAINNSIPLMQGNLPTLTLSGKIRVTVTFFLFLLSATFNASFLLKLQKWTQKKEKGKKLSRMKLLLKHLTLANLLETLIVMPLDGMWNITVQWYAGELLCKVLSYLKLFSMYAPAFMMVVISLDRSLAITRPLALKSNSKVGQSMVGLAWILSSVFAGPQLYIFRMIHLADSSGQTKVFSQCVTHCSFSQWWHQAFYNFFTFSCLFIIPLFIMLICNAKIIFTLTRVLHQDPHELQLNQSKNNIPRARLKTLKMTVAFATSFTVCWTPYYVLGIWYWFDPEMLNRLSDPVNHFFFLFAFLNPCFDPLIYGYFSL
How it was run: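 Fluorescence kinetics (480 nm excitation, 540 nm emission; 3 min, 1 s steps) report calcium mobilisation in human GnRHR-HEK293 cells in agonist mode. Dye incubation: 1 h, 37 C.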

[4] = target: KiSS-1 receptor (Homo sapiens) (UniProt Q969F8); test: Human kisspeptin (KISS1R) small molecule agonists, calcium flux assay in KISS1R-HEK293 cells (AID 1920064; active means well fitted curve in the direction sought with a large enough effect in the repeat runs; an effect the other way counts as inactive or inconclusive)
KiSS-1 receptor (Homo sapiens), sequence (Q969F8 whole entry, looked up): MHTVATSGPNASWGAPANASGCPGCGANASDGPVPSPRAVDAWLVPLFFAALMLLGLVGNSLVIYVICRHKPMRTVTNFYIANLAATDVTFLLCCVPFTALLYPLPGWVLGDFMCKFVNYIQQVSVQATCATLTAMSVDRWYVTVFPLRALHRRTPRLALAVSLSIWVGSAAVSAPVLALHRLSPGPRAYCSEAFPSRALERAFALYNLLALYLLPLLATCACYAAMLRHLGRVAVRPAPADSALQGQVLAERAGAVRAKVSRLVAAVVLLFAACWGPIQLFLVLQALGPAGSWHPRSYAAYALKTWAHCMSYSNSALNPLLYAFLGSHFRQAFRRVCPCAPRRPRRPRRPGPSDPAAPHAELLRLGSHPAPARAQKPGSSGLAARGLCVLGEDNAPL
How it was run: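 Measures KISS1R agonism through calcium-sensitive dye fluorescence in stably transfected HEK293 cells, read for 3 min after pin-tool compound delivery; 15-point titrations in triplicate.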

[5] = G protein-coupled receptor (GPCR) small molecule agonists, calcium flux assay: HEK293 wild type cell line counter screen (AID 1920065)
How it was run: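 Readout: fluorescence at 480 nm excitation/540 nm emission, sampled at 1 s intervals for 3 min. Cells had been cultured 18 h, then dye-loaded 1 h at 37 C before compound or ATP addition.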

[6] = p53 small molecule agonists, cell-based qHTS assay with human liver microsomes (AID 1963577);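 further: p53 response element beta-lactamase reporter cells with liver microsomes plus NADPH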
How it was run: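 With metabolic activation: human liver microsomes (0.5 mg/mL final) plus NADPH (0.5 mg/mL final) added alongside compounds to p53RE-bla cells; 16 h 37 C exposure; beta-lactamase read by LiveBLAzer fluorescence.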

[7] = p53 small molecule agonists, cell-based qHTS assay with rat liver microsomes (AID 1963578)
How it was run: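 Metabolic activation by rat liver microsomes and NADPH, each 0.5 mg/mL final, added right after compounds to p53RE-bla reporter cells (4,000/well, plated 5 h earlier). 16 h at 37 C, then LiveBLAzer substrate for 2 h at room temperature in the dark; fluorescence read-out.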

[8] = p53 small molecule agonists, cell-based qHTS assay with human liver microsomes: qHTS cell viability counter screen (AID 1963579); further: nearly all actives have a fitted effect of over 45% in size
How it was run: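 Metabolic activation used human liver microsomes and NADPH, both 0.5 mg/mL final, over 16 hours at 37 C on p53RE-bla cells (4,000/well). Cytotoxicity measured by CellTiter-Glo luminescence, 30 min at room temperature.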

[9] = p53 small molecule agonists, cell-based qHTS assay with rat liver microsomes: qHTS cell viability counter screen (AID 1963580); further: nearly all actives have a fitted effect of over 45% in size
How it was run: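 In HCT-116 cells carrying a p53 response element-bla reporter, compounds were metabolically activated in situ by rat liver microsomes with NADPH over 16 h. Cell ATP content then served as the cytotoxicity measure.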

[10] = p53 small molecule agonists, cell-based qHTS assay: qHTS cell viability counter screen (AID 1963581); further: nearly all actives have a fitted effect of over 45% in size
How it was run: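 In the same plates used for the p53 bla reporter, HCT-116 cells given compounds for 16 h at 37 C received CellTiter-Glo; luminescence was recorded 30 min later at room temperature.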

[11] = p53 small molecule agonists, cell-based qHTS assay (AID 1963582; active means well fitted activation curve with a large enough effect in the signal ratio in the repeat runs, not every such curve was filed as active; the % refers to the signal ratio)
How it was run: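 Compounds are pin-transferred in DMSO onto p53RE-bla cells and incubated 16 h at 37 C. The B/G FRET beta-lactamase substrate is then applied for 2 h at RT and fluorescence recorded.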

[12] = target: 5-hydroxytryptamine receptor 2A (Homo sapiens) (UniProt P28223); test: 5-hydroxytryptamine receptor 2A (HTR2A) small molecule antagonists, cell-based qHTS assay (AID 1963586); further: nearly all actives have a fitted effect of over 45% in size
5-hydroxytryptamine receptor 2A (Homo sapiens), sequence (P28223 whole entry, looked up): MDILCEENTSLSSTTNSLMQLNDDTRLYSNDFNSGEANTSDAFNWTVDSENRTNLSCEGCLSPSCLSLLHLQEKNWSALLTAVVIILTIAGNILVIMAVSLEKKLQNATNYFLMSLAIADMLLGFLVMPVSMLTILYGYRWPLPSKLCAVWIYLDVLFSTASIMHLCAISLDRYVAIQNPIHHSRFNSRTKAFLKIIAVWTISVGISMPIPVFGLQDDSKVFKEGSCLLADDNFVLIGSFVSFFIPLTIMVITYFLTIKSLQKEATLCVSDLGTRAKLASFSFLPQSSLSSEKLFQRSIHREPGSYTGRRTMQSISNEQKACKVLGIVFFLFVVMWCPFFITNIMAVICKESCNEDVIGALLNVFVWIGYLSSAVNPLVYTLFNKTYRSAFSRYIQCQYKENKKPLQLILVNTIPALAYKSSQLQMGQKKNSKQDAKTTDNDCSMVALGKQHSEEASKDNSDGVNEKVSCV
How it was run: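 Antagonist-mode intracellular calcium assay: DOI (4 nM) added after 5 min compound pre-incubation at room temperature to dye-loaded HTR2A-CHO cells. Fluorescence followed for 3 min, sampled every second.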

[13] = target: 5-hydroxytryptamine receptor 2A (Homo sapiens) (UniProt P28223); test: 5-hydroxytryptamine receptor 2A (HTR2A) small molecule agonists, cell-based qHTS assay (AID 1963587); further: nearly all actives have a fitted effect of over 30% in size
How it was run: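 HTR2A-CHO cells, plated 18 h at 37 C/5% CO2, dye-loaded 1 h at 37 C; compounds in DMSO added by pin tool (agonist mode). Intracellular calcium flux read as kinetic fluorescence on FDSS over 2 min at 1 s intervals.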

[14] = target: Muscarinic acetylcholine receptor M1 (Homo sapiens) (UniProt P11229); test: Cholinergic receptor muscarinic 1 (CHRM1) small molecule antagonists, cell-based qHTS assay (AID 1963588); further: nearly all actives have a fitted effect of over 40% in size
Muscarinic acetylcholine receptor M1 (Homo sapiens), sequence (P11229 whole entry, looked up): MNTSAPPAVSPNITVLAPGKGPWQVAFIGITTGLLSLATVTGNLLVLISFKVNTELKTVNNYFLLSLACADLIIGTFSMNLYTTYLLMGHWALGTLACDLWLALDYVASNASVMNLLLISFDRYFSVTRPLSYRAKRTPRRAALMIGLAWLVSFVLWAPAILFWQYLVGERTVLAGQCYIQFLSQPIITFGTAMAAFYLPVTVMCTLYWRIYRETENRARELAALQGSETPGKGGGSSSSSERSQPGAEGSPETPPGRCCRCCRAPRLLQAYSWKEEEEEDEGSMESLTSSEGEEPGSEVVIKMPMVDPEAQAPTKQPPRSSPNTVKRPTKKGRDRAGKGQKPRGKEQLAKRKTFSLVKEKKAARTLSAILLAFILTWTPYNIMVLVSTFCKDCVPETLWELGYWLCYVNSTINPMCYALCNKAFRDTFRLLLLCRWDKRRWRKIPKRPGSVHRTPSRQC
How it was run: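 CHRM1-CHO calcium-flux assay, antagonist mode. Cells were seeded 18 h, dye-loaded 1 h at 37 C and given compound for 5 min at RT, then acetylcholine was added at 50nM. FDSS fluorescence was read 3 min; 15 concentrations, three runs.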

[15] = target: Muscarinic acetylcholine receptor M1 (Homo sapiens) (UniProt P11229); test: Cholinergic receptor muscarinic 1 (CHRM1) small molecule agonists, cell-based qHTS assay (AID 1963589); further: nearly all actives have a fitted effect of over 35% in size
How it was run: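 Each compound was tested at 15 concentrations across three independent runs on dye-loaded CHO cells stably expressing human CHRM1, reading intracellular calcium fluorescence kinetically at 1 sec intervals.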

[16] = cAMP Responsive Elements (CRE) small molecule agonists, cell-based qHTS assay (AID 1963590)
How it was run: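 Cell line: CRE-bla HEK 293T; medium DMEM/10% dialyzed FBS/0.1 mM NEAA/1 mM pyruvate/25 mM HEPES; 3 h compound exposure; beta-lactamase FRET readout after 2 h substrate loading at RT.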

[17] = cAMP Responsive Elements (CRE) small molecule antagonists, cell-based qHTS assay (AID 1963591; active means well fitted inhibition curve with a large enough effect in the signal ratio in the repeat runs, not every such curve was filed as active; the % refers to the signal ratio)
How it was run: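 Inhibition of NKH477-driven (0.25 uM final) CRE-beta-lactamase signal in HEK293T cells, 3 h compound exposure at 37 °C, detected by FRET substrate fluorescence.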

[18] = target: Beta-2 adrenergic receptor (Homo sapiens) (UniProt P07550); test: Adrenergic beta2 receptor (ADRB2) small molecule antagonists, cell-based qHTS assay (AID 1963592); further: series mostly up to about 92 µM; nearly all actives have a fitted effect of over 50% in size
Beta-2 adrenergic receptor (Homo sapiens), sequence (P07550 whole entry, looked up): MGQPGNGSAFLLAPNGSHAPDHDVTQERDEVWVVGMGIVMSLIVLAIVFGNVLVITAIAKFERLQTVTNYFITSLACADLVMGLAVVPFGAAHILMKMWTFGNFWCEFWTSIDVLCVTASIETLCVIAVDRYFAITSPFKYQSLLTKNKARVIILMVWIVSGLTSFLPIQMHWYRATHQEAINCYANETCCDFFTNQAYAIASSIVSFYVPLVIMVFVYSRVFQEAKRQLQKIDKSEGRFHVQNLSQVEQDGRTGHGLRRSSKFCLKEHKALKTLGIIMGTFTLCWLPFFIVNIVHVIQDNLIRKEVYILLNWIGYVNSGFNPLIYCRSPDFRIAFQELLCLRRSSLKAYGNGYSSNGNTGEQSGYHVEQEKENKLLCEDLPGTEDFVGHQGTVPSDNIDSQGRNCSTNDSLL
How it was run: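 Cells (CHO, stable ADRB2 overexpression) incubated 18-20hr at 37C; compounds added from DMSO; agonist mix (1nM isoproterenol, 100uM IBMX, 25uM Ro-20-1724) added; 0.5hr RT; d2-cAMP and anti-cAMP-cryptate added; 1hr RT; 665/615 nm read.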

[19] = target: D(2) dopamine receptor (Homo sapiens) (UniProt P14416); test: Dopamine D2 receptor (DRD2) small molecule agonists, cell-based qHTS assay (AID 1963594); further: nearly all actives have a fitted effect of over 35% in size
D(2) dopamine receptor (Homo sapiens), sequence (P14416 whole entry, looked up): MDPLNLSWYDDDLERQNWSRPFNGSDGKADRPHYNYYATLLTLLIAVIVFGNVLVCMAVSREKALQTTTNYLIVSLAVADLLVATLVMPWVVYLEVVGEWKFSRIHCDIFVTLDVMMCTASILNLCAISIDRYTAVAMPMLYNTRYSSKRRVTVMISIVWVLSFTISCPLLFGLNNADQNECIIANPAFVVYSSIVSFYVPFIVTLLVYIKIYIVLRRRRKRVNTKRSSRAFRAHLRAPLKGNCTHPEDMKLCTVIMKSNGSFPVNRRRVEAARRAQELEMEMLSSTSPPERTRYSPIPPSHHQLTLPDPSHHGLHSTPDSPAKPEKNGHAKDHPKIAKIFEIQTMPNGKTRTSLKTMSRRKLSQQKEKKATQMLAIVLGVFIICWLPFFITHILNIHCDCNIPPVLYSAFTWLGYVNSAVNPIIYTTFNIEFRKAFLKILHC
How it was run: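 HEK293 cells stably expressing DRD2 were cultured 24 h at 37 C, then given Ro20-1724 (0.1 mM final) and compounds for 10 min at room temperature. NKH477 (200nM) was then added for 30 min. cAMP was read by HTRF.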

[20] = target: D(2) dopamine receptor (Homo sapiens) (UniProt P14416); test: Dopamine D2 receptor (DRD2) small molecule antagonists, cell-based qHTS assay (AID 1963595; active means well fitted inhibition curve with a large enough effect in the signal ratio in the repeat runs, with a control signal flat; the % refers to the signal ratio)
How it was run: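 Human DRD2 antagonist qHTS measuring cAMP by HTRF. The cells are exposed to compound for 10 min, then to NKH477 (200 nM) and quinpirole (12 nM) for 30 min at RT, with Ro20-1724 (0.1 mM) present throughout.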

Measured: Potency

CCCCC1CCC(=O)O1 (stereo not given)
inactive: all assays above

CC(C)(C)C(=O)C1C(=O)c2ccccc2C1=O
inactive: all assays above

C/C=C(\C)C(=O)OCc1ccccc1
inactive: all assays above

C/C=C/CO
inactive: all assays above

O=C(O)C(S)C(S)C(=O)O (stereo not given)
inactive: all assays above

CC(=O)Nc1ccc(C)cc1
inactive: all assays above

O=C1CC[C@H](C(=O)N2CCCCC2)N1
inactive: all assays above
